About 83,000 compounds went through this panel and 20% of them were active in at least one assay; those are over-represented in the sample as a whole.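 Assay: single dose, 48 h. Readout: percent growth (0 = no net growth; negative = cell death). Active: <10.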 Values without a mark were called inactive. The source made the active and inactive calls.
system: MDA-MB-468 breast; experiment: NCI-60 one-dose screen, 48 h (100 = growth as untreated, 0 = no growth, -100 = all killed); conditions: 10 µM unless noted

Row | SMILES | growth
1 | COc1cc2cc(Oc3ccc(NC(=O)Nc4ccc(F)c(C(F)(F)F)c4)cc3)c(C)nc2cc1OCCN1CCCCC1 | 71.3%
2 | Cc1cc(=O)n2nc(-c3c[nH]c4ccccc34)sc2n1 | 88.8%
3 | CC1(C)Oc2cc3oc(=O)ccc3cc2C[C@@H]1OCCOS(=O)(=O)c1ccc(C#N)cc1 | 90.6%
4 | CN1CCN(c2ccc(NC(=O)c3cncnc3Nc3ccc(OCc4ccccn4)c(Cl)c3)cc2)CC1 | 38.1%
5 | Cc1nn(-c2ccccc2)c(N2CCOCC2)c1-c1nc2ccc([N+](=O)[O-])cc2[nH]1 | 94.3%
6 | COc1ccc(CN2c3ccccc3Sc3ccccc32)c(C(F)(F)F)c1 | 18.8%
7 | COc1cc(C(=O)/C=C/c2c(C)n([O-])c3ccc(C)cc3[n+]2=O)cc(OC)c1OC | 30.3%
8 | COc1ccc(C(=S)N2CCN(c3ccccc3Cl)CC2)cc1OC | 92.1%
9 | CO[C@H](C(=O)[C@@H](O)[C@@H](C)O)[C@@H]1Cc2cc3cc(O[C@H]4C[C@@H](O[C@H]5C[C@@H](O)[C@H](O)C(C)O5)[C@H](O)C(C)O4)c(C)c(O)c3c(O)c2C(=O)[C@H]1O[C@H]1C[C@@H](O[C@H]2C[C@@H](O[C@H]3C[C@](C)(O)C(=O)C(C)O3)[C@@H](O)C(C)O2)[C@H](O)C(C)O1 (stereo partly specified) | -46.7% (active)
10 | Cc1cc(N(CCNc2ccnc3cc(Cl)ccc23)Cc2ccco2)nc(Cl)n1 | -33.5% (active)
11 | C#CCN(CCCOc1ccc(Cl)cc1Cl)CCCSC(=O)CCCCCN1/C(=C\C=C2/CCCC(/C=C/C3=[N+](CCCCCC(=O)[O-])c4ccccc4C3(C)C)=C2Cl)C(C)(C)c2ccccc21 | 12.8%
12 | C=CC(=O)N1CCC=C(c2cc3c(N[C@H](C)c4ccccc4)ncnc3[nH]2)C1 | 9.58% (active)
13 | N#CC(C#N)N=Nc1ccc(Cl)cc1Cl | 58.8%
14 | O=C(Nc1nc(-c2ccc(Br)cc2)cs1)c1cc(-c2ccc(Br)cc2)nc2ccc(Cl)cc12 | 102%
15 | CCOC(=O)c1c(Cl)c2c(n1Cc1cccc(OC)c1)-c1oncc1CC2 | 11.1%
16 | COc1ccc(C2=Nn3c(nnc3-c3ccc(Cl)cc3N)SC2)cc1 | 100%

Row | SMILES | growth
17 | C=C1C(=O)O[C@H]2[C@H]1CC/C(COC(=O)NCc1ccc(Cn3c(=O)sn(-c4ccc(Cl)cc4)c3=O)cc1)=C\CC[C@@]1(C)O[C@@H]21 | 22.6%
18 | Cc1oc(-c2ccc(Cl)cc2)nc1/C=C/C(=O)c1ccccc1 | 95%
19 | N#Cc1c2ccccc2c2n1-c1ccccc1OC(c1ccccc1)C2=O (stereo unspecified) | 65.7%
20 | Cn1cc(-c2csc(-c3cn(C)c4ncccc34)n2)c2ccccc21 | 18%
21 | CCC1=Cc2cc(OC)ccc2OC12C=Cc1cc(OC)ccc1O2 (stereo unspecified) | 69.6%
22 | Cc1ccc(N2C3c4ccccc4N(S(=O)(=O)c4ccc(C)cc4)C2c2ccccc2N3S(=O)(=O)c2ccc(C)cc2)cc1 | 120%
23 | N#Cc1c(-c2ccccc2)cc(-c2ccccc2)n(CCCC(=O)Nc2ccccc2N)c1=O | 14.9%
24 | NC(=O)N1N=C(c2ccc(Cl)cc2)CC1c1cn(-c2ccccc2)nc1-c1ccc(Cl)cc1 (stereo unspecified) | 69.1%
25 | COc1ccc(/C=C2\Cc3c(Br)cccc3C2=O)c(OC)c1 | 49.6%
26 | C#CCNC(=O)CC[C@]1(C)[C@H]2CC[C@@H]3[C@@H]([C@@](C)(O)CCC=C(C)C)CC[C@@]3(C)[C@]2(C)CC[C@H]1C(=C)C | 48.5% [100 µM]
27 | O=C1[C@H]2Cc3c([nH]c4ccccc34)[C@@H](c3ccc(Cl)cc3)N2C(=O)CN1C1CCN(Cc2c(Cl)cccc2Cl)CC1 | 98.3%
28 | COc1cc(/C=C2\CN(S(=O)(=O)c3ccccc3)C/C(=C\c3cc(CN4CCCCC4)c(O)c(OC)c3)C2=O)cc(CN2CCCCC2)c1O | 53.2%
29 | C/C(=C(/c1ccc(O)cc1)c1ccc(OCCN2CCCCCC2)cc1)c1ccccc1 | 31.8%
30 | C=CC1(C)C(O[Si](C)(C)C(C)(C)C)CC2C3OC(=O)NC31c1cccc3c1[C@H](C(=O)N3C)C2(C)C (stereo partly specified) | 31.3%
31 | O=C(CCCCCCN1CC(=O)N2[C@@H](c3ccccc3Br)c3[nH]c4ccccc4c3C[C@H]2C1=O)NO | 36.2%

From PubChem BioAssay (NCI)
